Measured values as given in PubChem BioAssay (EPA / NIEHS).
“And” between values parts separate entries of the source, which are not always exact repeats. Equal entries are not always repeated. Some structures have more than one record in an assay (separate samples or runs), and their calls can disagree. The source made the active and inactive calls. Rule for the calls: active = hit-call score of the fitted dose curve at least 0.9, where 1 is the maximum; inactive = score below 0.9.

How the values were obtained:
[1] = read-out: Tumor necrosis factor receptor superfamily member 6 (Homo sapiens) (UniProt P25445); assay: LTEA_HepaRG_FAS: Life Technologies and Expression Analysis (LTEA) Assay for Fas cell surface death receptor (FAS) using HepaRG (AID 2283447); conditions: mRNA level, 48 h; actives raise or lower the signal
Procedure, shortened: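 Differentiated human HepaRG cells, pre-cultured 48 h, were exposed in duplicate for 48 h to 8-point half-log concentrations (top 100 uM, 0.5% DMSO) in serum-free induction medium; FAS mRNA measured by qRT-PCR, normalized to ACTB/GAPDH/POLR2A, bidirectional fit versus DMSO.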

[2] = read-out: Fatty acid synthase (Homo sapiens) (UniProt P49327); assay: LTEA_HepaRG_FASN: Life Technologies and Expression Analysis (LTEA) Assay for Fatty Acid Synthase (FASN) using HepaRG (AID 2283448); conditions: mRNA level, 48 h; actives raise or lower the signal
Procedure, shortened: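 In human HepaRG cultures, 48 h chemical exposure (up to 100 uM, 0.5% DMSO) preceded TaqMan qRT-PCR of FASN.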

[3] = read-out: Cyclin D2 (CCND2), CCND2 (gene 894); assay: LTEA_HepaRG_CCND2: Life Technologies and Expression Analysis (LTEA) Assay for Cyclin D2 (CCND2) using HepaRG (AID 2283449); conditions: mRNA level, 48 h; actives raise or lower the signal;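 note: CCND2 transcript measured by TaqMan qRT-PCR and normalised to three housekeeping genes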
Procedure, shortened: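 In this HepaRG study, an eight-point concentration series (max 100 uM, 0.5% DMSO) is applied for 48 h. CCND2 mRNA change is derived by qRT-PCR normalised to ACTB, GAPDH and POLR2A.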

[4] = read-out: Cyclin Dependent Kinase Inhibitor 1A (CDKN1A), CDKN1A (gene 1026); assay: LTEA_HepaRG_CDKN1A: Life Technologies and Expression Analysis (LTEA) Assay for Cyclin Dependent Kinase Inhibitor 1A (CDKN1A) using HepaRG (AID 2283450); conditions: mRNA level, 48 h; actives raise or lower the signal
Procedure, shortened: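 Differentiated HepaRG cells in serum-free induction medium, exposed 48 h in duplicate to eight half-log concentrations up to 100 uM in 0.5% DMSO. mRNA measured by TaqMan qRT-PCR, normalized to ACTB, GAPDH, POLR2A; bidirectional fit versus DMSO.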

[5] = read-out: Cyclin D1 (CCND1), CCND1 (gene 595); assay: LTEA_HepaRG_CCND1: Life Technologies and Expression Analysis (LTEA) Assay for Cyclin D1 (CCND1) using HepaRG (AID 2283451); conditions: mRNA level, 48 h; actives raise or lower the signal;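 for AC50: TaqMan qRT-PCR transcript level normalised to ACTB GAPDH and POLR2A housekeeping genes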
Procedure, shortened: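 Differentiated HepaRG cells exposed 48 h in serum-free induction medium to eight half-log concentrations from 100 uM top, 0.5% DMSO, duplicates. CCND1 mRNA measured by Fluidigm TaqMan qRT-PCR, normalised to ACTB, GAPDH, POLR2A; bidirectional fit.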

[6] = read-out: catalase (CAT), CAT (gene 847); assay: LTEA_HepaRG_CAT: Life Technologies and Expression Analysis (LTEA) Assay for catalase (CAT) using HepaRG (AID 2283452); conditions: mRNA level, 48 h; actives raise or lower the signal;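 for AC50: TaqMan qRT-PCR signal normalized to ACTB GAPDH and POLR2A housekeeping genes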
Procedure, shortened: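 Differentiated HepaRG cells in serum-free induction medium were dosed 48 h in duplicate, eight half-log concentrations from 100 uM in 0.5% DMSO. Transcript measured by TaqMan qRT-PCR, normalised to ACTB/GAPDH/POLR2A, fitted bidirectionally against DMSO.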

[7] = read-out: flavin-containing dimethylaniline monooxygenases 3 (FMO3), FMO3 (gene 2328); assay: LTEA_HepaRG_FMO3: Life Technologies and Expression Analysis (LTEA) Assay for flavin-containing dimethylaniline monooxygenases 3 (FMO3) using HepaRG (AID 2283453); conditions: mRNA level, 48 h; actives raise or lower the signal;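 for AC50: FMO3 transcript by TaqMan qRT-PCR normalized to ACTB GAPDH and POLR2A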
Procedure, shortened: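 Eight-point concentration-response in serum-free HepaRG cultures (top 100 uM, 0.5% DMSO, 48 h). Read-out: FMO3 mRNA level normalized to three endogenous control genes, fitted bidirectionally versus vehicle.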

[8] = CEETOX_H295R_ESTRADIOL: CeeTox H295R High-throughput Steroidogenesis Assay for Estradiol (AID 2283440); conditions: actives raise or lower the signal;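 note: estradiol secreted into medium quantified by LC-MS/MS after dansyl derivatisation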
Procedure, shortened: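 H295R cells pre-stimulated 48 h with 10 uM forskolin, then exposed 48 h to chemical in 0.1% DMSO. Medium estradiol quantified by MTBE extraction, dansyl derivatisation and HPLC-MS/MS; bidirectional fit versus DMSO; MTT viability required >/=70%.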

[9] = CEETOX_H295R_ESTRONE: CeeTox H295R High-throughput Steroidogenesis Assay for Estrone (AID 2283441); conditions: actives raise or lower the signal;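 note: estrone secreted into medium measured by LC-MS/MS after dansyl derivatization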;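 for AC50: human adrenal H295R cells prestimulated with forskolin for two days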
Procedure, shortened: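 Forskolin-stimulated H295R cells are treated 48 h with chemical, and estrone in the medium is measured by LC-MS/MS. Activity is fitted in both directions relative to DMSO controls, with chemicals diluted until MTT viability reaches at least 70%.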

[10] = CEETOX_H295R_PROG: CeeTox H295R High-throughput Steroidogenesis Assay for Progesterone (PROG) (AID 2283442); conditions: actives raise or lower the signal;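 for AC50: human H295R adrenal cells primed with 10 µM forskolin before dosing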
Procedure, shortened: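 H295R adrenal cells prestimulated 48 h with 10 uM forskolin, then exposed 48 h to test chemical in 0.1% DMSO. Progesterone in medium quantified by HPLC-MS/MS after MTBE extraction; viability checked by MTT in same wells.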

Measured: AC50

Chain of Fatty acid synthase (Homo sapiens) (P49327 whole entry, looked up): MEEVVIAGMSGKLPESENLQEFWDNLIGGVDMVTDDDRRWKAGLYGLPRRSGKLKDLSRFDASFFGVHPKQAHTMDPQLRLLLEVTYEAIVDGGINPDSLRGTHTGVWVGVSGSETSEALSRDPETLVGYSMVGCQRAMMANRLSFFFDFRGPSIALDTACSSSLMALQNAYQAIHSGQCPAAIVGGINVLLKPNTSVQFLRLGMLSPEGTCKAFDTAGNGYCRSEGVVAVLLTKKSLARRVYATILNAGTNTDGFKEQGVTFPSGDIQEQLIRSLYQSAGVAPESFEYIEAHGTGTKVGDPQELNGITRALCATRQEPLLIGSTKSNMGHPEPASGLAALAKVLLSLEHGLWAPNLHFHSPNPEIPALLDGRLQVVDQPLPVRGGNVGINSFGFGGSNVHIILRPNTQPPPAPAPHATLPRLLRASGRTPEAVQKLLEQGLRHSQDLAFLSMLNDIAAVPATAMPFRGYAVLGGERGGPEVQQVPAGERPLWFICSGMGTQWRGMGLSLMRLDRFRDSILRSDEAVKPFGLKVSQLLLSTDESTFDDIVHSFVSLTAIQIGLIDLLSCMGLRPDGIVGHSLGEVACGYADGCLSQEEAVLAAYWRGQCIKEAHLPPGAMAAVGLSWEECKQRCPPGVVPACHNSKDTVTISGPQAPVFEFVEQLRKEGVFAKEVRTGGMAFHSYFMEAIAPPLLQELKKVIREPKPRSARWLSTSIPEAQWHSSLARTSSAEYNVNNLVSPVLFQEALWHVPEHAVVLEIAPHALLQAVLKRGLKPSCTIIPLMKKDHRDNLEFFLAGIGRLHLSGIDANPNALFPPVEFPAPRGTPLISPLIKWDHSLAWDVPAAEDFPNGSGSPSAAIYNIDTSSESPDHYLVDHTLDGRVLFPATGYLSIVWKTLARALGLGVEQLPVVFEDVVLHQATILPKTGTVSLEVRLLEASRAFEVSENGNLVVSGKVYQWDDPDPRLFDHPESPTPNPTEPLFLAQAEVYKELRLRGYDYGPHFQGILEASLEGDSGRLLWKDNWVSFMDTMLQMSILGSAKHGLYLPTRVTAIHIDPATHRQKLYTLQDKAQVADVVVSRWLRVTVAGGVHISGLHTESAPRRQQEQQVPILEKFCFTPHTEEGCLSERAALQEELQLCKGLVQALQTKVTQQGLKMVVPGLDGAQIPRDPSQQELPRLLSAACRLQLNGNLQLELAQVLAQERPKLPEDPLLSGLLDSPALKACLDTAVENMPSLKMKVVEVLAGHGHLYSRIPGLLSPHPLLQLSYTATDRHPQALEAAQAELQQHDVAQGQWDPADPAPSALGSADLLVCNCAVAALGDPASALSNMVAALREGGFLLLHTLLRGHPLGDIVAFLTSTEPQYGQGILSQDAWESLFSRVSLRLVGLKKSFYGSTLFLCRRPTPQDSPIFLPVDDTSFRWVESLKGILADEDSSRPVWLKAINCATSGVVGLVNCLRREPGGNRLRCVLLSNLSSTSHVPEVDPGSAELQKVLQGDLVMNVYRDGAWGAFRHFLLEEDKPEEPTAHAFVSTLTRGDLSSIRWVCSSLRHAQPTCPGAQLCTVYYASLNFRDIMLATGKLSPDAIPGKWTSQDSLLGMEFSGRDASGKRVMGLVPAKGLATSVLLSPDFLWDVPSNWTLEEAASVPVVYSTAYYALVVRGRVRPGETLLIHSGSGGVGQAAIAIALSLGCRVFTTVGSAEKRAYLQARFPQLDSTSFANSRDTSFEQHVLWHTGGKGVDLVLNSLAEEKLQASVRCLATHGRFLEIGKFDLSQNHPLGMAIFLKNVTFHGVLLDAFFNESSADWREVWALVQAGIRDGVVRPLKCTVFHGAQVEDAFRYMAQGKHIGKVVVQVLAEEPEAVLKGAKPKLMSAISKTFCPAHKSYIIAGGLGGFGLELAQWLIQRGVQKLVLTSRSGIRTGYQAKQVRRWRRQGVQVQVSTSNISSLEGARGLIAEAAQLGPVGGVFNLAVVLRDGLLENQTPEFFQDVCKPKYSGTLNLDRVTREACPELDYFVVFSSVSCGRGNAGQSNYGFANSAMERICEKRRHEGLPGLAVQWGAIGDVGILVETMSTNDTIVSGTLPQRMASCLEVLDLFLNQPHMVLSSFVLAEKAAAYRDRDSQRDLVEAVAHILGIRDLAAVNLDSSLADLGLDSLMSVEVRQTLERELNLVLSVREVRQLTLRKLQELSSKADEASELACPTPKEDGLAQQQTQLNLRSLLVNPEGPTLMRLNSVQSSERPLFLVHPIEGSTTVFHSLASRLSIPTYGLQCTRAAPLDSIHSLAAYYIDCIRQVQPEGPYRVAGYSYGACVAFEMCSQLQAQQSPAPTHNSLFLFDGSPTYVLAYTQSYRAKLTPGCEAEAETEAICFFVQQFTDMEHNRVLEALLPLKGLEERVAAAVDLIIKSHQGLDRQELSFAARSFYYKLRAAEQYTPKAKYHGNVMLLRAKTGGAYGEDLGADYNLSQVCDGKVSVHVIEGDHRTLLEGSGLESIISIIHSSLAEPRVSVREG

COC(=O)C(C)Oc1ccc(Oc2ccc(Cl)cc2Cl)cc1 (stereo unspecified)
not listed: [8] | [9] | [10]
inactive: all other assays above

CCOC(=O)C(Cl)Cc1cc(-n2nc(C)n(C(F)F)c2=O)c(F)cc1Cl (stereo unspecified)
not listed: [3]
inactive: all other assays above

COc1nc(NC(C)C)nc(NC(C)C)n1
active: [8] 6.99 µM | [9] 3.8 µM
inactive: all other assays above

CCNc1nc(Cl)nc(NCC)n1
active: [9] 8.07 µM
inactive: all other assays above

C=CCC1=C(C)[C@@H](OC(=O)[C@@H]2[C@@H](C=C(C)C)C2(C)C)CC1=O
not listed: [8] | [9] | [10]
inactive: all other assays above

C=CC1(C)OC(=O)N(c2cc(Cl)cc(Cl)c2)C1=O (stereo unspecified)
active: [10] 17.5 µM
inactive: all other assays above

Oc1ccccc1-c1ccccc1
inactive: [8] | [9] | [10] | [1] | [2] | [3] | [4] | [5] | [6] | [7]
active: [8] 32 µM | [9] 50 µM | [10] 50 µM

CCNc1nc(Cl)nc(NC(C)C)n1
active: [9] 1.35 µM
inactive: all other assays above

C=CCC1=C(C)C(OC(=O)C2C(C=C(C)C)C2(C)C)CC1=O (stereo unspecified)
active: [5] 88.2 µM | [6] 83.6 µM and 16.6 µM | [7] 80.2 µM
inactive: [10] | [1] | [2] | [3] | [4] | [5] | [6] | [7]

N#CC(CCc1ccc(Cl)cc1)(Cn1cncn1)c1ccccc1 (stereo unspecified)
active: [10] 0.627 µM | [1] 76.1 µM | [2] 91.1 µM | [4] 60.9 µM | [5] 71.5 µM | [6] 54.5 µM | [7] 72.9 µM
inactive: [8] | [9] | [3]

CCON=C(CC)C1=C(O)CC(c2c(C)cc(C)cc2C)CC1=O (stereo unspecified)
active: [2] 50 µM
not listed: [8] | [9]
inactive: all other assays above

CC1COC(Cn2cncn2)(c2ccc(Oc3ccc(Cl)cc3)cc2Cl)O1 (stereo unspecified)
inactive: [8] | [9] | [10] | [3]
active: [1] 17.9 µM | [2] 29.7 µM | [4] 12.7 µM | [5] 83.9 µM | [6] 17.4 µM | [7] 22.2 µM

Cc1c(F)c(F)c(COC(=O)C2C(/C=C(\Cl)C(F)(F)F)C2(C)C)c(F)c1F (stereo unspecified)
inactive: all assays above

CNC(=S)S
inactive: all assays above

COP(=S)(OC)Oc1nc(Cl)c(Cl)cc1Cl
not listed: [10]
inactive: all other assays above

CCOP(=S)(OCC)SCn1c(=O)oc2cc(Cl)ccc21
active: [8] 1.23 µM | [9] 1.62 µM | [10] 3.23 µM
inactive: all other assays above

CON(C)C(=O)Nc1ccc(Cl)c(Cl)c1
active: [2] 4.86 µM | [4] 85.8 µM | [5] 26.6 µM | [7] 50 µM
inactive: [10] | [1] | [3] | [6]

CCCCNC(=O)n1c(NC(=O)OC)nc2ccccc21
inactive: all assays above

Cc1cc(Cl)ccc1OCC(=O)O
not listed: [8] | [9]
inactive: all other assays above

CC(C)Oc1cc(-n2nc(C(C)(C)C)oc2=O)c(Cl)cc1Cl
active: [4] 84.1 µM | [6] 50 µM | [7] 61.5 µM
not listed: [3]
inactive: all other assays above

CCOc1cc(Oc2ccc(C(F)(F)F)cc2Cl)ccc1[N+](=O)[O-]
inactive: [10] | [3] | [4] | [5]
active: [8] 1.78 µM | [9] 3.32 µM | [1] 14.4 µM | [2] 32 µM | [6] 36.2 µM | [7] 50 µM

CCOC(=O)CC(SP(=S)(OC)OC)C(=O)OCC (stereo unspecified)
active: [10] 21 µM
not listed: [2] | [8] | [9]
inactive: all other assays above

CO/C=C(/C(=O)OC)c1ccccc1Oc1cc(Oc2ccccc2C#N)ncn1
inactive: [3] | [5]
active: [1] 78.4 µM and 82.9 µM and 81.6 µM | [2] 90.5 µM and 91.3 µM and 91 µM | [4] 79.5 µM and 78.9 µM | [5] 12.6 µM | [6] 75.5 µM and 69.5 µM and 74.7 µM | [7] 79.3 µM and 78.7 µM and 76.5 µM

CCCC1COC(Cn2cncn2)(c2ccc(Cl)cc2Cl)O1 (stereo unspecified)
active: [1] 72 µM | [2] 83.3 µM | [4] 33.2 µM | [5] 90.2 µM | [6] 37.2 µM | [7] 34.6 µM
inactive: [10]

CC1=C(C(=O)Nc2ccccc2)SCCO1
active: [8] 21.2 µM | [2] 30.8 µM | [5] 50 µM | [6] 12.8 µM | [7] 50 µM
inactive: [9] | [10] | [1] | [3] | [4]
